Publication PMC5540273 (PLoS ONE, 2017)

test system: NEK2; conditions: concentration: 1 μM, replicates: in singlicate; n = 1
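Note: KINOMEscan kinase panel screen.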

Compound | %Inh [%]
Cn1ccc2ncnc(Oc3ccc(NC(=O)Nc4ccccc4)cc3)c21 | 3
COc1cccc(NC(=O)NC2CCN(c3ccnc(Nc4ccc(F)cc4)n3)C2)c1 (stereo not shown) [GSK1379721] | 1
Cc1ccccc1-n1cnc2c(N)ncnc21 [SKF-97510] | 0
COc1ccccc1CNC(=O)c1cc(C(=O)c2ccccc2C)c[nH]1 [GSK364507] | 0
Cn1cncc1-c1ccc2ncnc(Nc3ccc(OCc4ccccc4)cc3)c2c1 [GW320571] | 0
O=C1NC(=O)C(N2CCc3ccccc32)=C1c1ccccc1Cl [SB-373598] | 1
COc1ccc(Nc2nccc(-c3cccc(NC(=O)c4cc5cc(F)ccc5[nH]4)c3)n2)cc1 [GSK1229782] | 3
Cc1c(O)cccc1Nc1ccnc2ccc(C(F)(F)F)cc12.Cl [GW466413] | 0
CC1=C(C(=O)Nc2cc3cn[nH]c3cc2F)C(c2ccc(C(F)(F)F)cc2)CC(=O)N1 (stereo not shown) [GSK429286] | 0
COC(=O)c1c(-c2ccccc2)c2cc(C(=O)O)ccc2c(=O)n1Cc1ccccc1 | 0
COc1ccc2nc(-c3cccc(C)n3)nc(Nc3ccncc3)c2c1 [GSK204919] | 0
Cc1cc(-c2ccc3c(c2)CC[C@@H](N[C@@H](C)c2ccccc2)C3)cnc1N.Cl [GW412617] | 3
O=C(Nc1ccccc1)Nc1cccc(Oc2ccc3nccn3n2)c1 | 0
Cc1nnc(-c2ccc3occ(-c4ccc(S(C)=O)cc4)c3c2)[nH]1 (stereo not shown) | 11
Fc1cc(Cl)ccc1Nc1ccnc2cc(-c3ccc(CN4CCCCC4)o3)ccc12 [GW560116] | 0
O=C(Nc1n[nH]c2nc(-c3nccs3)c(Br)cc12)C1CC1 [SB-742251] | 0
Cc1cccc(-c2nc(Nc3ccc4[nH]ncc4c3)c3ccccc3n2)n1 [GW857175] | 4
O=C(Nc1n[nH]c2nc(-c3nccs3)c(Br)cc12)C1CCCC1 [SB-742609] | 0

Compound | %Inh [%]
CS(=O)(=O)c1ccc(-c2c(-c3ncn[nH]3)sc(N3CCOCC3)c2C#N)cc1 | 0
Cc1cccc(-c2nc(Nc3ccncc3)c3ccccc3n2)n1 [GW855857] | 0
CC(=O)Nc1nc2cnc(Nc3cc(NC(=O)c4cccc(CCC#N)c4)ccc3C)nc2s1 | 2
COc1cc2nccc(Nc3ccc(NC(=O)c4ccc(C)cc4)c(O)c3)c2cc1OC.Cl [GW440132] | 0
Cc1ccc(NC(=O)Nc2cc(C(C)(C)C)nn2-c2ccccc2)cc1 [GSK1014915] | 12
COC(=O)c1c(-c2ccccc2)c2cc(OC)ccc2c(=O)n1Cc1ccccc1 | 9
CCCc1ccc(S(=O)(=O)NC2CCN(c3ccnc(Nc4ccc(F)cc4)n3)C2)cc1 (stereo not shown) [GSK1379715] | 0
Cn1ccc2ncnc(Oc3ccc(Nc4nc5ccccc5[nH]4)cc3)c21 | 0
O=S(=O)(c1ccc(-c2ccnc3[nH]ccc23)cc1)N1CCCC1 [GSK846226] | 16
O=C(O)COc1ncnc2cc(-c3ccc4[nH]ncc4c3)sc12 | 0
Cc1cccc(-c2nc(Nc3cccc(C(N)=O)c3)c3ccccc3n2)n1 [GW876019] | 0
O=c1cc(N2CCOCC2)nc2n(Cc3cccc(Cl)c3Cl)ccn12 [GSK2286295] | 4
COc1cccc(-c2cc(-c3c[nH]nc3-c3ccccn3)ccn2)c1 [GW680338] | 0
COc1ccc(CNC(=O)NC2CCN(c3ccnc(Nc4cc(OC)c(OC)c(OC)c4)n3)C2)cc1 (stereo not shown) [GSK1379748] | 0
Cc1ccc(-c2cc(-c3c[nH]nc3-c3ccccn3)ccn2)cc1 [GW684088] | 0
Cl.O=C(Nc1cccc(-c2nn3ncccc3c2-c2ccnc(Nc3cccnc3)n2)c1)c1c(F)cccc1F [GSK312879] | 14
Nc1nc(-c2nccs2)c(-c2ccnc3ccccc23)s1 [GW693542] | 0

test system: NEK3; conditions: concentration: 1 μM, replicates: in singlicate; n = 1

Compound | %Inh [%]
Cn1ccc2ncnc(Oc3ccc(NC(=O)Nc4ccccc4)cc3)c21 | 12
COc1cccc(NC(=O)NC2CCN(c3ccnc(Nc4ccc(F)cc4)n3)C2)c1 (stereo not shown) [GSK1379721] | 6
Cc1ccccc1-n1cnc2c(N)ncnc21 [SKF-97510] | 0
COc1ccccc1CNC(=O)c1cc(C(=O)c2ccccc2C)c[nH]1 [GSK364507] | 8
Cn1cncc1-c1ccc2ncnc(Nc3ccc(OCc4ccccc4)cc3)c2c1 [GW320571] | 0
O=C1NC(=O)C(N2CCc3ccccc32)=C1c1ccccc1Cl [SB-373598] | 7
COc1ccc(Nc2nccc(-c3cccc(NC(=O)c4cc5cc(F)ccc5[nH]4)c3)n2)cc1 [GSK1229782] | 12
Cc1c(O)cccc1Nc1ccnc2ccc(C(F)(F)F)cc12.Cl [GW466413] | 0
CC1=C(C(=O)Nc2cc3cn[nH]c3cc2F)C(c2ccc(C(F)(F)F)cc2)CC(=O)N1 (stereo not shown) [GSK429286] | 6
COC(=O)c1c(-c2ccccc2)c2cc(C(=O)O)ccc2c(=O)n1Cc1ccccc1 | 31
COc1ccc2nc(-c3cccc(C)n3)nc(Nc3ccncc3)c2c1 [GSK204919] | 0
Cc1cc(-c2ccc3c(c2)CC[C@@H](N[C@@H](C)c2ccccc2)C3)cnc1N.Cl [GW412617] | 0
O=C(Nc1ccccc1)Nc1cccc(Oc2ccc3nccn3n2)c1 | 8
Cc1nnc(-c2ccc3occ(-c4ccc(S(C)=O)cc4)c3c2)[nH]1 (stereo not shown) | 11
Fc1cc(Cl)ccc1Nc1ccnc2cc(-c3ccc(CN4CCCCC4)o3)ccc12 [GW560116] | 0
O=C(Nc1n[nH]c2nc(-c3nccs3)c(Br)cc12)C1CC1 [SB-742251] | 8
Cc1cccc(-c2nc(Nc3ccc4[nH]ncc4c3)c3ccccc3n2)n1 [GW857175] | 18
O=C(Nc1n[nH]c2nc(-c3nccs3)c(Br)cc12)C1CCCC1 [SB-742609] | 14

Compound | %Inh [%]
CS(=O)(=O)c1ccc(-c2c(-c3ncn[nH]3)sc(N3CCOCC3)c2C#N)cc1 | 40
Cc1cccc(-c2nc(Nc3ccncc3)c3ccccc3n2)n1 [GW855857] | 30
CC(=O)Nc1nc2cnc(Nc3cc(NC(=O)c4cccc(CCC#N)c4)ccc3C)nc2s1 | 7
COc1cc2nccc(Nc3ccc(NC(=O)c4ccc(C)cc4)c(O)c3)c2cc1OC.Cl [GW440132] | 0
Cc1ccc(NC(=O)Nc2cc(C(C)(C)C)nn2-c2ccccc2)cc1 [GSK1014915] | 8
COC(=O)c1c(-c2ccccc2)c2cc(OC)ccc2c(=O)n1Cc1ccccc1 | 16
CCCc1ccc(S(=O)(=O)NC2CCN(c3ccnc(Nc4ccc(F)cc4)n3)C2)cc1 (stereo not shown) [GSK1379715] | 4
Cn1ccc2ncnc(Oc3ccc(Nc4nc5ccccc5[nH]4)cc3)c21 | 0
O=S(=O)(c1ccc(-c2ccnc3[nH]ccc23)cc1)N1CCCC1 [GSK846226] | 16
O=C(O)COc1ncnc2cc(-c3ccc4[nH]ncc4c3)sc12 | 87
Cc1cccc(-c2nc(Nc3cccc(C(N)=O)c3)c3ccccc3n2)n1 [GW876019] | 28
O=c1cc(N2CCOCC2)nc2n(Cc3cccc(Cl)c3Cl)ccn12 [GSK2286295] | 1
COc1cccc(-c2cc(-c3c[nH]nc3-c3ccccn3)ccn2)c1 [GW680338] | 5
COc1ccc(CNC(=O)NC2CCN(c3ccnc(Nc4cc(OC)c(OC)c(OC)c4)n3)C2)cc1 (stereo not shown) [GSK1379748] | 20
Cc1ccc(-c2cc(-c3c[nH]nc3-c3ccccn3)ccn2)cc1 [GW684088] | 8
Cl.O=C(Nc1cccc(-c2nn3ncccc3c2-c2ccnc(Nc3cccnc3)n2)c1)c1c(F)cccc1F [GSK312879] | 0
Nc1nc(-c2nccs2)c(-c2ccnc3ccccc23)s1 [GW693542] | 4
